Screens: PubChem, National Center for Advancing Translational Sciences (NCATS)
Most compounds without a hit are left out; they make up all but 1.5% or so of the library.
Tb PFK block: inhibitors of T. brucei phosphofructokinase; T. brucei PFK, ADP-Glo luminescence; Potency, µM (doses to about 57.5 µM), hits mostly inhibitors; 330,000 compounds, 0.17% hits; note: nearly all actives have a fitted effect of over 60% in size
Target sequence (O15648 whole entry, looked up): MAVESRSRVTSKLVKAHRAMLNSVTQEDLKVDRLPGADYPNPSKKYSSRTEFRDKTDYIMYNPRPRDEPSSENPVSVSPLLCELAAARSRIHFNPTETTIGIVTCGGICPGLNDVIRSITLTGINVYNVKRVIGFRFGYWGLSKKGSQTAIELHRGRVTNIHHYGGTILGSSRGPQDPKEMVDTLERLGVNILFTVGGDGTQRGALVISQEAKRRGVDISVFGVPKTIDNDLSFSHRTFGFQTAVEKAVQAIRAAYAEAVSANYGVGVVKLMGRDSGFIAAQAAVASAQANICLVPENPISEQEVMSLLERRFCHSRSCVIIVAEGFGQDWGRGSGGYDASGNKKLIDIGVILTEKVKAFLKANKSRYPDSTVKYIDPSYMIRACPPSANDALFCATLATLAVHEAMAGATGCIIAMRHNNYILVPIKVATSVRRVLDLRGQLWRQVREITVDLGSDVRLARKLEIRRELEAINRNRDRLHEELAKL
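In TEA buffer at pH 8.0 with 5 mM MgCl2, enzyme (1.25 nM) converted F6P (0.5 mM) and ATP (0.1 mM) for 45 min at room temperature. ADP product was read by luciferase luminescence.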
PI5P4K alpha inh: blocks human PI5P4K alpha kinase activity; P48426; PI5P4Kalpha enzyme, ADP-Glo luminescence, 60 min; hits give low values; max response, %; 330,000 compounds, 1.2% hits; AID 652105; active = max response of -50% or lower; inconclusive = between -30% and -50%; inactive = -30% or higher; note: value at the top dose of about 77 µM
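PI5P4Kalpha ADP-Glo assay; 5 microM ATP final; 60 min RT reaction; HEPES pH 7.4/EGTA/CHAPS, 5% DMSO; controls lacking substrate or enzyme; luminescent end-point.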
Tb PGK inh: T. brucei PGK inhibition | PGK/GAPDH coupled, Kinase-Glo luminescence, 60 min | Potency, µM (doses to about 57.5 µM), usual class: inhibitors | 380,000 compounds, 0.043% hits | AID 602233; note: nearly all actives have a fitted effect of over 60% in size
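Recombinant glycosomal PGK reaction used 1,3-bisphosphoglycerate generated in-well by GAPDH (100nM final) in 100mM TEA pH 7.6, 5mM MgCl2, 0.01% Tween-20. After 60 minutes at room temperature, ATP was read by Kinase-Glo Plus luminescence end-point.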
FEN1 inhibitor: inhibitors of human flap endonuclease 1. P39748. Recombinant FEN1 flap cleavage, fluorescence, 15 min. Potency, µM (highest dose often 114 µM), actives largely listed as inhibitors. 390,000 compounds, 0.35% hits. AID 588795; note: nearly all actives have a fitted effect of over 65% in size
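Read-out was taken twice, immediately and after 15 min, following addition of 50 nM substrate to 10 nM FEN1 that had sat with test compound for 15 min at room temperature. Curves came from a four-parameter Hill model.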
WRN inhibitor: inhibitors of human WRN helicase; AID 651768; Potency, µM (doses to about 114 µM), most hits filed as inhibitors; Q14191; WRN helicase unwinding, fluorescent forked duplex, kinetic; 360,000 compounds, 0.46% hits; note: nearly all actives have a fitted effect of over 55% in size
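Enzyme (20 nM final) and test compound sit together 15 min at room temperature before substrate addition. Substrate is a single-forked duplex oligonucleotide (100 nM) labelled with fluorophore and quencher, with 2 mM ATP; helicase unwinding raises red fluorescence, read kinetically.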
TDP1 block: blocks human tyrosyl-DNA phosphodiesterase 1. Q9NUW8. recombinant TDP1, AlphaScreen DNA substrate cleavage. Potency, µM (highest dose often 130 µM), hits mostly inhibitors. 350,000 compounds, 0.28% hits. AID 485290; note: nearly all actives have a fitted effect of over 40% in size
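Steps: enzyme plus compound, 15 min RT; add biotin/phosphotyrosine-FITC oligonucleotide (15 nM final), react 5 min; add donor/acceptor beads (10 ug/ml final), 10 min; read AlphaScreen. Tdp1 at 1 nM final.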
Large screens that a line does not name were inactive. Unless noted, calls come from the whole dose curve; as a rule, active = well fitted curve in the direction sought with a large enough effect; inconclusive = small, poorly fitted or top-dose-only effect, or another doubt; inactive = no such curve, though single readings can be large; an effect the other way counts as inactive or inconclusive.

Cc1c(C(=O)O)cnc2c([N+](=O)[O-])cnn12	PI5P4K alpha inh -55, WRN inhibitor 79µM
CC1(C)CC(=O)C(C(C2=C(O)CC(C)(C)CC2=O)c2ccc([N+](=O)[O-])cc2)C(=O)C1 (centres undefined)	Tb PFK block inconclusive
CCCCCOc1ccc(C2C(C(=O)c3ccc(C)o3)=C(O)C(=O)N2c2cc(C)on2)cc1 (centres undefined)	PI5P4K alpha inh -55
Cc1cc(N2C(=O)C(O)=C(C(=O)c3cc4ccccc4o3)C2c2cccc(Br)c2)no1 (centres undefined)	PI5P4K alpha inh -53
Cc1csc2ncc(C(=O)NCc3ccco3)c(=O)n12	TDP1 block 45µM (no result: PI5P4K alpha inh)
Cc1ccc(S(=O)(=O)NNc2ccccc2)c(C)c1	PI5P4K alpha inh inconclusive, WRN inhibitor 50µM
CCOC(=O)C[n+]1c(C)sc2ccc(OC)cc21	WRN inhibitor 50.1µM
Cc1cnc2ccc(I)cc2c1/C=C/c1ccc(N(C)C)cc1	none (no result: Tb PFK block, PI5P4K alpha inh, Tb PGK inh, WRN inhibitor, TDP1 block)
Cc1ccc(S(=O)(=O)NNC(=O)c2cccs2)c(C)c1	none
COc1ccc(C(=O)NCC(=O)OCC(=O)Nc2sccc2C#N)cc1OC	PI5P4K alpha inh -58.0
COc1ccc(CNc2ncnc3nc[nH]c23)cc1OC	none (no result: Tb PFK block, PI5P4K alpha inh, Tb PGK inh, WRN inhibitor)
O=C(Nc1nnc(C2CC2)s1)C1Cc2ccccc2CN1S(=O)(=O)c1cccs1 (centres undefined)	PI5P4K alpha inh -60
COc1ccccc1N1C(=O)c2ccccc2C1=O	none (no result: Tb PFK block, PI5P4K alpha inh, Tb PGK inh, FEN1 inhibitor, WRN inhibitor)
Cc1ccc(-c2csc3ncnc(Sc4nnnn4-c4ccccc4)c23)cc1	none (no result: Tb PFK block, PI5P4K alpha inh, Tb PGK inh, WRN inhibitor, TDP1 block)
O=c1c(O[C@@H]2O[C@H](CO)[C@H](O)[C@H](O)[C@H]2O)c(-c2ccc(O)c(O)c2)oc2cc(O)cc(O)c12	Tb PFK block 6.75µM (no result: PI5P4K alpha inh, Tb PGK inh, FEN1 inhibitor, WRN inhibitor)
O=C1Nc2ccc(I)cc2C1=Cc1cc(Br)c(O)c(Br)c1	FEN1 inhibitor 35.5µM (no result: Tb PFK block, PI5P4K alpha inh, Tb PGK inh, WRN inhibitor, TDP1 block)
NC1CCc2ccccc21 (centres undefined)	none (no result: Tb PFK block, PI5P4K alpha inh, Tb PGK inh, WRN inhibitor, TDP1 block)
O=C(Nc1nc(Nc2cc(F)cc(F)c2)nc(NC2CCCC2)n1)OCc1ccccc1	none (no result: Tb PFK block, PI5P4K alpha inh, Tb PGK inh, FEN1 inhibitor, WRN inhibitor)
O=C(O)c1ccccc1NS(=O)(=O)c1ccc(NNC(=S)Nc2ccc(OC(F)F)cc2)c([N+](=O)[O-])c1	Tb PFK block inconclusive, PI5P4K alpha inh -81.8, FEN1 inhibitor inconclusive, WRN inhibitor inconclusive
COc1ccc(OC)c(CCNC(=O)Cn2sc3nc(C)cc(C)c3c2=O)c1	Tb PFK block 2.4µM (no result: PI5P4K alpha inh, Tb PGK inh, FEN1 inhibitor, WRN inhibitor)
CC(C)c1cccc(-c2ccc3c(c2)S(=O)(=O)c2cccc(C(=O)NCc4ccco4)c2C3=O)c1	TDP1 block 44.7µM
Cc1cc2c(s1)c1cnn(Cc3c(F)c(F)cc(F)c3F)c(=O)c1n2C	none (no result: Tb PFK block, PI5P4K alpha inh, Tb PGK inh, FEN1 inhibitor, WRN inhibitor)
COc1ccc(-n2c(SC)nc(O)c(Cc3ccccc3)c2=O)cc1	none (no result: PI5P4K alpha inh)
COc1ccc(C2c3c(ncn(CCCc4ccccc4)c3=N)Oc3ccc4ccccc4c32)cc1OC (centres undefined)	none (no result: Tb PFK block, PI5P4K alpha inh, Tb PGK inh, FEN1 inhibitor, WRN inhibitor)
COc1ccc(Cc2c(O)nc(SC)n(C(C)=O)c2=O)cc1	PI5P4K alpha inh -75
Oc1c(Br)cc(/C=N/Nc2nncc3ccccc23)cc1Br	Tb PFK block inconclusive, PI5P4K alpha inh -62, FEN1 inhibitor inconclusive (no result: TDP1 block)
CN(C)c1ccc(C(=C2C=CC(=[N+](C)C)C=C2)c2ccccc2)cc1	none (no result: Tb PFK block, PI5P4K alpha inh, Tb PGK inh, FEN1 inhibitor, WRN inhibitor)
COC(=O)c1c(C)cc(OC(=O)c2c(C)cc(O)c(C=O)c2O)c(C)c1O	none (no result: Tb PFK block, PI5P4K alpha inh, Tb PGK inh, FEN1 inhibitor, WRN inhibitor)
N#CC1=C(N)NC(SCc2ccccc2)=C(C#N)C12CCCC2	PI5P4K alpha inh -63
CCO/C(=C/c1sc2ccc(OC)cc2[n+]1CCCS(=O)(=O)[O-])CC	none
O=S1(=O)CC(O)C(O)CS1 (centres undefined)	PI5P4K alpha inh -69.2 (no result: Tb PFK block, Tb PGK inh, FEN1 inhibitor, TDP1 block)
